Compound activity: PubChem, several laboratories
Many of the other results were omitted from the sample, so hits are more common in it than they were.
hDAT+cocaine = changed hDAT dopamine uptake under cocaine IC80, either direction, primary screen, cocaine antagonist project, cell-based, LLC-PK1 hDAT, [14C]-dopamine uptake, MLSMR | Sodium-dependent dopamine transporter (Homo sapiens), Q01959 | B-score at 10 µM | 110,000 compounds, 1.3% hits | LLC-PK1 hDAT cells, [14C]-dopamine uptake with cocaine IC80; actives deviate in either direction;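 active means Z score or B-score, a plate-position-corrected score, falls beyond the plate's 99.7% confidence bounds, in either direction; inactive means both scores lie inside the 99.7% bounds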;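 further: scored against the spread of the other compound wells on the same plate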
Target sequence (Q01959 whole entry, looked up): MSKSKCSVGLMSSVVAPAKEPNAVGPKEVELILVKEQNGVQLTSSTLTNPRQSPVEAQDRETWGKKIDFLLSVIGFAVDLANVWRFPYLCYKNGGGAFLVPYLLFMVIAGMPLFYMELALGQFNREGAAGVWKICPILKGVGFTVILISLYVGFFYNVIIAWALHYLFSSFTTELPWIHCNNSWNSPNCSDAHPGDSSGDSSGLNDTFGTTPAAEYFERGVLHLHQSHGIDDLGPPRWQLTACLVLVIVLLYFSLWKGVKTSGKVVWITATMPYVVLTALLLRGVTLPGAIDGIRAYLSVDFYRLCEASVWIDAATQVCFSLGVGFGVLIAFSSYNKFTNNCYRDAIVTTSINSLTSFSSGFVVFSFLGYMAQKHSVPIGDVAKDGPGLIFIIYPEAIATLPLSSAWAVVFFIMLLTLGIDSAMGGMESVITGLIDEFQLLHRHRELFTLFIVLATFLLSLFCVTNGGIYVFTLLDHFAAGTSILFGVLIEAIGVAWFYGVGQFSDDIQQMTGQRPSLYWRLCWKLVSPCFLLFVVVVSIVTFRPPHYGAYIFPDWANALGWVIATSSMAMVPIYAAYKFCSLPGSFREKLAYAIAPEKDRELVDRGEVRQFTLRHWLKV
EphB4 antag = EphB4-ephrin-B2 interaction antagonists, primary screen, biochemical, TNYL-RAW peptide probe, fluorescence polarization | inhibition, % at 7 µM | Ephrin type-B receptor 4 (Homo sapiens), P54760 | EphB4 LBD / TNYL-RAW-Alexa532 peptide | AID 720, 2007 | 97,000 compounds, 0.15% hits;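 active means inhibition above the screen-wide mean inhibition plus 3 SD, cut at about 15% in these data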;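 further: 0% = DMSO wells and 100% = excess unlabeled TNYL-RAW peptide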
D1 allo mod = D1 CRE-luciferase signal change, two-sided – cell-based, HEK293 D1, dopamine EC30, D1 allosteric modulator project, primary screen | dopamine EC30 potentiation; actives deviate in either direction | B-score at 10 µM | 58,000 compounds, 5.9% hits | AID 641, 2007;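 active means luminescence count or its row- and column-corrected plate score outside the 99.7% band of the plate's sample wells, on either side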
D1 PAM confirm = D1 receptor positive allosteric modulators, retest, confirmation, cell-based, HEK293 D1, CRE-luciferase, duplicate | shares compounds with D1 allo mod | dopamine EC30 potentiation; active compounds read high | luminescence at 10 µM | 2,200 compounds, 88% hits | AID 642, 2007;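 active means luminescence in either of two replicates above the same-plate mean plus 3 SD of the low-dose dopamine control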
D1 no dopamine = D1 receptor agonism without dopamine, confirmation, mechanism study for D1 allosteric modulator project, cell-based, HEK293 D1, CRE-luciferase, secondary assay 1; luminescence at 10 µM; 1,900 compounds, 0.8% hits; shares compounds with D1 allo mod; luminescence, no dopamine; active compounds read high; in the data active means luminescence above about 3900
Isoprot counter = counter-screen for D1 modulators: isoproterenol response in HEK293 cells. calls only at 10 µM. 2,200 compounds, 63% hits. shares compounds with D1 allo mod. HEK293 D1 CRE-luciferase, isoproterenol EC30 counter-screen;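 active means luminescence in either replicate above plate mean of wells with a partly effective reference agonist dose plus 3 SD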;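 further: isoproterenol raises cAMP through native beta-adrenoceptor Gs so signal bypasses D1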
* hit, by the source's call; i = inactive; nt = no result given; + = active, no number.

SMILES | hDAT+cocaine | EphB4 antag | D1 allo mod | D1 PAM confirm | D1 no dopamine | Isoprot counter
CC(=O)Nc1nc(CC(C)C)cc(-c2ccco2)c1C#N | 0.62 | -6 | 9.7* | 15584* | nt | +
N#Cc1cc2c(nc1SCc1ccccc1)CCCCC2 | -0.032 | 1 | nt | nt | nt | nt
COC(=O)COc1ccc(Oc2cc(C)nc(SC)n2)nn1 | 1.3 | 8 | 0.069 | nt | nt | nt
O=C(Cn1cc2c(n1)CCCCC2)NCCCN1CCOCC1 | -0.43 | nt | 2.6* | 5840 | 1452 | i
Cc1c(C(=O)NCc2ccccc2)oc2ccc(S(=O)(=O)N3CCCC3)cc12 | 0.6 | -3 | 11* | 21124* | 1628 | +
CCOC(=O)c1sc(NC(=O)CSc2nnc3c4ccccc4n(CC)c3n2)nc1C | nt | nt | -0.45 | nt | nt | nt
CCOc1ccc(-c2nnc(-c3ccccc3)o2)cc1 | -0.44 | -5 | nt | nt | nt | nt
CC(C)Cn1c(-c2cccs2)nc2nc3ccccc3nc21 | 0.44 | -2 | 4.7* | 10104* | 1776 | i
COC(=O)[C@@]1(Cc2ccccc2)[C@H]2c3cc(C(=O)N4CCCC4)n(Cc4ccsc4Br)c3C[C@H]2CN1C(=O)c1ccccc1 | -0.34 | nt | nt | nt | nt | nt
Cc1cccc(C)c1NC(=O)C(=O)NCc1ccccn1 | 0.56 | 8 | nt | nt | nt | nt
COc1ccc(NC(=O)C2CCN(S(=O)(=O)c3c(C)noc3C)CC2)cc1Cl | -1.8 | 10 | nt | nt | nt | nt
Cc1nc(N2CCN(C(=O)c3ccco3)CC2)c2c3c(sc2n1)CCCC3 | 1.2 | 5 | nt | nt | nt | nt
COc1ccc(CC(=O)N2CC3(C)CC2CC(C)(C)C3)cc1 (stereo unspecified) | -0.02 | -2 | nt | nt | nt | nt
CCNc1nc(NC(C)C)nc(N(C#N)CCOc2ccccc2)n1 | -0.36 | 2 | nt | nt | nt | nt
CC(C)CC(=O)Nc1ccc(N2CCOCC2)cc1 | -1.7 | -4 | nt | nt | nt | nt
COC(=O)CN(C#N)c1nc(NC(C)C)nc(OC)n1 | -0.94 | -2 | nt | nt | nt | nt
CCOc1ccc(C(=O)OCn2nnc3ccccc3c2=O)cc1OC | -1.6 | nt | 16* | 23528* | 1684 | +
CCn1c(-c2cccc(Br)c2)n[nH]c1=S | 1 | -7 | 0.1 | nt | nt | nt
FC(F)(F)c1nnc2ccc(N3CCCC3)nn12 | -0.3 | -3 | nt | nt | nt | nt
CCC(CC)C(=O)N=C1SC2CS(=O)(=O)CC2N1CCc1ccc(OC)cc1 (stereo unspecified) | -0.95 | 2 | nt | nt | nt | nt
CC(=O)N1CCN(c2nc(CC(C)C)c3c(c2C#N)CCC3)CC1 | 0.75 | 5 | 18* | 22940* | 1688 | +
CCOC(=O)COc1cc2c(C(=O)OCC)c(C)oc2cc1Br | -0.011 | -4 | 0.19 | nt | nt | nt
Cc1c(-c2ccccc2)nc(N)c(C#N)c1-c1ccco1 | -0.044 | 4 | 5* | 15044* | 1636 | i
CCOC(=O)CC(=O)Nc1ccc(C(=O)OCC)cc1 | -0.41 | 3 | 4.5* | 6944 | 1692 | i
CCN1CC2=C(OC(N)=C(C#N)C2c2ccccc2)/C(=C\c2ccccc2)C1 (stereo unspecified) | 0.54 | -6 | nt | nt | nt | nt
SMILES | hDAT+cocaine | EphB4 antag | D1 allo mod | D1 PAM confirm | D1 no dopamine | Isoprot counter
CCSc1nnc2c(n1)OC1(CCCC1)Nc1ccccc1-2 | -0.23 | 3 | 6.6* | 15136* | 1636 | +
O=S1(=O)N=C(N2CCCc3ccccc32)c2ccccc21 | -2.3 | -3 | 0.93 | nt | nt | nt
CCO[C@@H]1OC(C(=O)N2CCN(Cc3ccc4c(c3)OCO4)CC2)=C[C@H](C2CCCCC2)[C@H]1CCCO | 0.2 | nt | nt | nt | nt | nt
COC(=O)c1ccc(COC(=O)CCc2nc(-c3ccccc3)c(-c3ccccc3)o2)cc1 | 0.026 | -1 | nt | nt | nt | nt
CC(Oc1ccc(C(=O)NCCc2ccccc2)cc1)C(=O)O (stereo unspecified) | -0.57 | -6 | nt | nt | nt | nt
Cc1c(C(=O)OCC(C)C)[nH]c2c1C(=O)CC(c1ccco1)C2 (stereo unspecified) | -1.2 | 2 | 5.8* | 12056* | 1616 | i
COc1ccc(CCNC(=O)C2CC(=O)N(c3ccccc3)C2)cc1OC (stereo unspecified) | 0.0015 | -4 | 2.9* | 5376 | 1464 | i
Cc1ccc(CNC(=O)[C@H](C)[C@H]2C[C@]2(C)[C@H](NC(=O)OCc2ccccc2)c2ccccc2)o1 | 0.29 | nt | nt | nt | nt | nt
Cc1cccc(-c2nnc(SCc3ccccc3)o2)c1 | 1.4 | 2 | nt | nt | nt | nt
COc1ccc(CN2CCN(C(=O)c3cccs3)CC2)cc1Br | 0.0015 | 4 | 6.4* | 12896* | nt | +
O=C(OCCCCN1C(=O)c2ccccc2C1=O)c1ccc(S(=O)(=O)N2CCCC2)cc1 | 0.021 | nt | -0.12 | nt | nt | nt
CCOC(=O)c1c(NC(=O)CSc2n[nH]c(N)n2)sc(CC)c1C | -0.3 | nt | 7.9* | 14984* | 1740 | +
CNC(=O)c1nc(C)c(C2(C)CC(c3cccc([N+](=O)[O-])c3)=NO2)s1 (stereo unspecified) | 0.24 | nt | nt | nt | nt | nt
COc1ccc(NC2c3ccccc3C(=O)N2Cc2ccco2)cc1OC (stereo unspecified) | -0.13 | nt | 2.2 | nt | nt | nt
O=C(Nc1sc2c(c1C(=O)NCc1cccnc1)CCCC2)c1ccco1 | 0.49 | 0 | 12* | 17940* | 1360 | +
COC1(OC)N=C(N)C2(C#N)C(c3cccc(Oc4ccccc4)c3)C12C#N (stereo unspecified) | 0.98 | 0 | 19* | 16148* | 1756 | +
CCOC(=O)c1sc(NC(=O)c2ccccc2)cc1C | -0.29 | 3 | nt | nt | nt | nt
CCOc1ccc(C(=O)Nc2ccc(N3CCCC3)cc2)cc1 | -0.46 | -10 | -0.06 | nt | nt | nt
CCN(CC)C(=O)c1sc(NC(=O)c2ccc(C)c([N+](=O)[O-])c2)c(C#N)c1C | 0.55 | 8 | nt | nt | nt | nt
COC(=O)c1nn(-c2ccccc2)ccc1=O | -1.6 | -1 | nt | nt | nt | nt
CSC1=C(C#N)C2(CCCC2)C(C#N)=C(N)N1 | -0.36 | 3 | 0.23 | nt | nt | nt
c1ccc(Cn2c(NCc3ccco3)nc3ccccc32)cc1 | -0.36 | 6 | 12* | 14512* | 1716 | i
CCCCOc1ccc(C2(C)CC(=O)NC2=O)cc1 (stereo unspecified) | 0.85 | nt | 0.6 | nt | nt | nt
CN(C)c1ccc(-c2nn3c(-c4ccccc4Cl)nnc3s2)cc1 | -0.084 | 1 | 0.59 | nt | nt | nt
CC(C)OC(=O)c1cc2c(ccn2C)n1CC(=O)N1CCC(Cc2ccccc2)CC1 | 2.2* | -1 | nt | nt | nt | nt
CC1=CC2=NC(=O)CC(C)(C(=O)N(CC(=O)NC(C)(C)C)Cc3cccs3)N2C=C1 (stereo unspecified) | 0.13 | -6 | nt | nt | nt | nt
C=CCNC(=O)c1ccccc1NC(=O)c1ccccc1 | 0.43 | -1 | 8.3* | 16308* | 1672 | i
